# In PubChem BioAssay (NCI):
# Compounds without any hit were thinned out: in the full panel of roughly 79,000, 15% have a hit. Values without a mark were called inactive. No stated cut-off is given here; in the data, active means growth inhibition above about 70%; inactive means the rest. Where a SMILES comes first, the peptide text is derived from it. [ ]: non-standard residue; d: D form. pGlu = O=C1CC[CH](C(=O)O)N1
# Assay: NCI Yeast Anticancer Drug Screen. Data for the cln2 rad14 strain (AID 165);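 further: 0% = growth equal to vehicle treated cultures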
# Settings: S. cerevisiae cln2 rad14 strain, at 50.0 µM, active compounds read high
# Procedure, shortened: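 Each compound was tested on cln2 rad14 yeast. Inhibition of growth was calculated against vehicle-exposed controls.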
row,SMILES,growth inhibition [%]
1,N/N=C(/c1ccc(Cl)cc1)N1CCOCC1,-8.6
2,CCN(CC)CN1C(=O)C2C3C=CC(C2C1=O)C1C2C(=O)N(CN(CC)CC)C(=O)C2C31 (stereo unspecified),-9.15
3,Cc1ccc(C)c(NC(=O)CCC(=O)C(C#N)c2nc3ccccc3s2)c1 (stereo unspecified),17.6
4,CCOC(=O)C(NC(N)=O)C(=O)OCC,-34.7
5,CC(NC(=O)C(Cc1cnc[nH]1)NC(=O)C1CCC(=O)N1)C(N)=O (stereo not drawn) ([pGlu]-His-Ala-NH2; configuration not given here),-21.8
6,CC(=O)Nc1c(C)cccc1[N+](=O)[O-],-17.6
7,CCCC(C)C1(CCC)C(=O)N=C(N)N=C1N (stereo unspecified),12.4
8,CC(=O)C1=C(O)C(Cc2ccccc2)NC1=O (stereo unspecified),-37.1
9,CC(=O)OC1CCC2C(C)(CCC3C2(C)CCC2(C)C4CC(C)(C)CCC4(C)CCC32C)C1C (stereo unspecified),-38.1
10,COC(=O)c1ccccc1C(=O)c1ccccc1,-4.75
11,COc1c2c(cc3c(CCc4ccccc4)cc(=O)oc13)CCC(C)(C)O2,15.4
12,CCOC(=O)C(=O)N1Cc2cc3c(cc2C2CC(O)C(O)CC21)OCO3 (stereo unspecified),6.05
13,OC1=CC(C2CCCCC2)CC(O)=C1 (stereo unspecified),-7.9
14,c1ccc(-c2csc3[n+]2CCN3)cc1,5.3
15,NNC(=O)CNC(=O)c1ccccc1,1.85
16,CCOC(=O)CC1(C)c2nc(NC(C)=O)sc2Cc2sc(NC(C)=O)nc21,-26.6
